Test results published in PubChem BioAssay (NCI).
Compounds without any hit were thinned out: in the full panel of roughly 83,000, 20% have a hit.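 Cell lines were cultured in 96-well plates, exposed to a single compound concentration, and assessed for percent growth 48 hours later.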 Active and inactive are the calls of the source. Rule for the calls: active = growth percent below 10; inactive = the rest.

Key:
Assay in all cases: NCI-60 one-dose screen, 48 h (100 = growth as untreated, 0 = no growth, -100 = all killed)
Details in all cases: 10 µM unless noted
[1] = tested on: NCI-H23 lung
[2] = tested on: NCI-H226 lung
[3] = tested on: NCI-H322M lung
[4] = tested on: HOP-62 NSCLC
[5] = tested on: NCI-H460 lung
[6] = tested on: HOP-92 NSCLC
[7] = tested on: NCI-H522 lung
[8] = tested on: A549/ATCC NSCLC
[9] = tested on: 786-0 renal
[10] = tested on: COLO 205 colon
[11] = tested on: DU-145 prostate
[12] = tested on: K-562 leukemia
[13] = tested on: MALME-3M melanoma
[14] = tested on: MDA-MB-231 breast
[15] = tested on: RXF 393 renal
[16] = tested on: SF-268 CNS
[17] = tested on: SF-295 CNS
[18] = tested on: SF-539 CNS
[19] = tested on: UACC-257 melanoma
[20] = tested on: M14 melanoma

Measured: growth

C=C1CCC2C3(C)COC(c4cccc(F)c4)OC3CCC2(C)C1C/C=C1/C(=O)OCC1O (stereo not given)
inactive: [2] 30.7% | [3] 53.3% | [4] 22.6% | [8] 23.3% | [12] 10.5% | [16] 67.9%
active: [1] -37.6% | [5] 8.73% | [6] -6.12% | [7] -76.1% | [9] -84.8% | [10] -51.5% | [11] 4.04% | [13] -41.9% | [14] -32.8% | [15] -70.5% | [17] 2.97% | [18] -72.5% | [19] -28.8% | [20] -40.7%

Cn1cc(NC(=O)c2cc(NC(=O)c3ccc(C#Cc4ccccc4)cc3)cn2C)cc1C(=O)NCCCN1CCOCC1
active: [5] -15.3% | [6] -11.5% | [7] -52.2% | [9] -4.75% | [10] -78.7% | [12] -41.5% | [13] -84.8% | [14] 4.99% | [15] -4.28% | [17] -81.9% | [18] -85.5% | [19] -28.8% | [20] -86.4%
inactive: [1] 58.9% | [2] 69.7% | [3] 81% | [4] 85.4% | [8] 33.3% | [11] 56.4% | [16] 63.2%

COc1cc2c(c(OC)c1OC)C(=O)CC(c1cccc(NC(=O)c3cccc([N+](=O)[O-])c3)c1)O2 (stereo not given)
active: [7] -7.5%
inactive: [1] 38.2% | [2] 38.4% | [3] 63.3% | [4] 47.9% | [5] 35.4% | [6] 17% | [8] 43.8% | [9] 59.7% | [10] 51.8% | [11] 26.9% | [12] 25.7% | [13] 33.5% | [14] 24.2% | [15] 43.6% | [16] 38.4% | [17] 44.6% | [18] 48.7% | [19] 44.1% | [20] 37.2%

CC(C)CSc1nc(NCCc2c[nH]c3ccccc23)c(C#N)c(-c2ccc(F)cc2)n1
inactive: [1] 72.9% | [2] 44.9% | [3] 91.2% | [4] 34.9% | [5] 11.6% | [6] 50.9% | [7] 62.4% | [8] 51.2% | [9] 67.9% | [10] 31.6% | [11] 58.6% | [12] 18.9% | [13] 73% | [14] 40.8% | [15] 26.1% | [16] 51.9% | [17] 46.7% | [18] 47.9% | [19] 81% | [20] 62.7%

Cc1ccc(C(=O)CSc2nc3ccc(F)cc3c(=O)n2-c2ccc(Cl)cc2)cc1
inactive: [1] 46% | [3] 64.8% | [5] 22.4% | [7] 63.8% | [8] 60.9% | [9] 10.7% | [10] 69.9% | [11] 50.4% | [12] 88.8% | [13] 39.6% | [14] 13.7% | [16] 28.9% | [19] 70.4% | [20] 56.5%
active: [2] -21.9% | [4] -17.1% | [6] -2.96% | [15] -10.6% | [17] 4.69% | [18] 2.03%

COc1ccc(C(SCCNCc2cc(N(C)C)ccn2)(c2ccccc2)c2ccccc2)cc1
active: [1] -10.7% | [5] -58.6% | [6] -16.5% | [7] -20.6% | [9] -23.1% | [10] -78% | [11] 7.05% | [12] -28.5% | [13] -91.4% | [14] -33.4% | [15] -21.4% | [17] -58.8% | [18] -93% | [19] -20.9% | [20] -46.3%
inactive: [2] 15.1% | [3] 27.5% | [4] 10.9% | [8] 10.1% | [16] 22.1%

CC1(C)CC[C@]2(C(=O)Nc3ccc(Br)cc3)CC[C@]3(C)C(=CCC4[C@@]5(C)C[C@@H](O)[C@H](O)[C@@](C)(CO)C5CC[C@]43C)C2C1 (stereo not given in full)
inactive: [3] 54.5% | [8] 17.2% | [11] 21.5% | [13] 33.2% | [16] 43.8% | [19] 11.1% | [20] 31.9%
active: [1] 9.43% | [2] -28.6% | [4] 5.6% | [5] -42.1% | [6] -53.4% | [7] -31.3% | [9] -28.2% | [10] -74.1% | [12] 5.08% | [14] -43.3% | [15] -64.5% | [17] -13.3% | [18] -5.36%
